Values joined by “and” are separate entries in the source; they are usually repeats but may differ in a detail not shown here. Equal values may be shown once. Results filed as inconclusive are left out. Active and inactive are the calls of the source. The call rests on the fitted dose curve; in most records, active means well fitted cell-killing curve with a large enough effect; inconclusive means small, poorly fitted or top-dose-only effect; inactive means flat fitted curve, though single readings scatter. Where a SMILES comes first, the peptide text is derived from it. Bridges are numbered along the chain shown (N, C = ends). [ ]: non-standard residue; d: D form. hArg = N=C(N)NCCCC[C@H](N)C(=O)O; Mpa = O=C(O)CCS
Experiment: Cellular viability qHTS for adrenocortical cancer (ACC) cell line NCI-H295R (AID 1963990); further: nearly all actives have a fitted effect of over 60% in size
Conditions: CellTiter-Glo ATP luminescence, 48 h; series mostly up to 46.1 µM; activity change, negative = viability loss: at the top concentration
Source text: PI: Naris Nilubol, MD Surgical Oncology Program, National Cancer Institute (NCI) National Institute of Health (NIH), Bethesda, Maryland Adrenocortical cancer (ACC) is a rare malignancy with poor survival outcomes and few treatment options. Currently, mitotane is the only FDA-approved therapy for ACC. Although adjuvant radiation therapy is rarely utilized, it has the potential to improve survival in select cases. Through a quantitative high-throughput drug screen (qHTS), we identified auranofin (AF), a thioredoxin reductase (TXNRD) inhibitor, as a promising candidate drug. This study aims to evaluate whether AF can enhance the efficacy of radiation therapy in the treatment of ACC. Two human ACC cell lines, SW-13 and NCI-H295R, were screened using the National Center for Advancing Translational Sciences (NCATS) Pharmaceutical Collection (NPC) and the Mechanism Interrogation PlatE (MIPE) library (~4,991 compounds). CellTiter-Glo (Cat # G7570, Promega, Madison, WI) was utilized to measure cell viability. Described herein are the results of the corresponding viability assay.
PROTOCOL TABLE (as described by Inglese J, Shamu CE and Guy RK. 2007) SEQUENCE No. (e.g., 1, 2, 3, etc.); […] (e.g., Cells, Incubation, Reagent, etc.); VALUE; DESCRIPTION. 1; Cells; 5 uL; white, solid-bottom, 1536-well tissue-culture treated plates. 2; Time; overnight culture at 37C with 5% CO2. 3; Compounds and control; 23 nL; Kalypsis pin tool (Wako USA) equipped with a 1536-well pin head to transfer to the assay plates. 4; Time; 48 hours; 37C with 5% CO2. 5; Reagent; 4 uL; CellTiter-Glo luminescent substrate mix. 6; Time; 20 min at room temperature. 7; Detection; Luminescence; ViewLux plate reader NOTES (numbers refer to Sequence numbers above) 1. NCI-H295R cells were harvested from a T175 flask and resuspended in ITS-supplemented DMEM serum-free medium at a concentration of 300 000 cells/mL. Then 5 uL of resuspended cells were dispensed into each well of white, solid-bottom, 1536-well tissue-culture-treated plates using a multidrop combi dispenser. The plates were covered with stainless steel gasket lids. 2-3. The plates were cultured overnight at 37C with 5% CO2. Twenty-three nL of compounds (eight selected concentrations from the NPC / MIPE) or positive control (10 mM stock of bortezomib) in DMSO was transferred to each well of the assay plate using a pin tool (Kalypsys, San Diego, CA, USA). The final concentration of the compounds in the 5 uL assay volume ranged from 0.5 nM to 46 uM. 4-6. After 48 hours of incubation at 37C and 5% CO2, 4 uL of CellTilter-Glo luminescent substrate mix (Promega, Madison, WI, USA) was added to each well. Then the plates were incubated for 20 minutes at room temperature. 7. After incubation, luminescence was measured using a ViewLux plate reader (PerkinElmer, Waltham, MA, USA) with a clear filter was used to measure the number of metabolically competent cells. To determine compound activity in the qHTS assay, the titration-response data for each sample was plotted and modeled by a four-parameter logistic fit yielding IC50 and efficacy (maximal response) values. Raw plate reads for each titration point were normalized relative to positive control ([…], 100% inhibition) and DMSO-only wells (basal, 0%). REFERENCES: Inglese J, Shamu CE and Guy RK, Reporting data from high throughput screening of small molecule libraries, Nature Chemical Biology, 2007, 3(8): 438-441. doi.org/10.1038/nchembio0807-438.

Row | Compound | Potency | activity change, negative = viability loss
1 | CN1CCCN=C1/C=C/c1cccs1 | inactive | –
2 | Cc1ccc(-c2nc(N)nc3c2nnn3Cc2cccc(CO[C@H]3CCOC3)n2)o1 | – | -1.27% (inactive)
3 | O=C(NCC(O)CO)c1c(I)c(C(=O)NCC(O)CO)c(I)c(N(CCO)C(=O)CO)c1I (stereo not given) | – | -14.6% (inactive)
4 | C[C@@H]1C[C@H]2[C@@H]3C[C@H](F)C4=CC(=O)C(Cl)=C[C@]4(C)[C@@]3(F)[C@@H](O)C[C@]2(C)[C@@]1(O)C(=O)CO | – | -17.7% (inactive)
5 | NC(=O)[C@@H]1CSSCCC(=O)N[C@@H](CCCCN=C(N)N)C(=O)NCC(=O)N[C@@H](CC(=O)O)C(=O)N[C@@H](Cc2c[nH]c3ccccc23)C(=O)N2CCC[C@H]2C(=O)N1 ([Mpa][hArg]GDWPC-NH2; disulfide 1-7) | – | -1.73% (inactive)
6 | Cc1ccc(NC(=O)NCc2ccc3c(c2)CN(C2CCC(=O)NC2=O)C3=O)cc1Cl (stereo not given) | 0.0251 µM (active) | –
7 | CC1=C2[N-][C@H]([C@H](CC(N)=O)[C@@]2(C)CCC(=O)NC[C@@H](C)OP(=O)([O-])O[C@H]2[C@@H](O)[C@@H](n3cnc4cc(C)c(C)cc43)O[C@@H]2CO)[C@]2(C)N=C(C(C)=C3N=C(C=C4N=C1[C@@H](CCC(N)=O)C4(C)C)[C@@H](CCC(N)=O)[C@]3(C)CC(N)=O)[C@@H](CCC(N)=O)[C@]2(C)CC(N)=O.O.[Co+2] | – | -16.5% (inactive)
8 | CC[C@H]1OC(=O)[C@H](C)[C@@H](O[C@H]2C[C@@](C)(OC)[C@@H](O)[C@H](C)O2)[C@H](C)[C@@H](O[C@@H]2O[C@H](C)C[C@H](N(C)C)[C@H]2O)[C@](C)(O)C[C@@H](C)C(=O)[C@H](C)[C@@H](O)[C@]1(C)O | – | 11.8% [at 20 µM] (inactive)
9 | C[C@@H]1CCN(C(=O)[C@H](CCCN=C(N)N)NS(=O)(=O)c2cccc3c2NC[C@H](C)C3)[C@@H](C(=O)O)C1 | – | -10.7% (inactive)
10 | O=C1NC(O)CCN1[C@@H]1O[C@H](CO)[C@H](O)[C@H]1O (stereo not given in full) | – | 9.12% (inactive)
11 | C[C@]12CCC3=C4CCC(=O)C=C4CC[C@H]3[C@@H]1CC[C@@]2(O)CC#N | – | 3.83% (inactive)
12 | Clc1cccc(C(c2ccc3nc[nH]c3c2)n2ccnc2)c1 (stereo not given) | inactive | –
13 | Cc1cc(C(=O)Nc2cc(Oc3ccc4nc(NC(=O)C5CC5)cn4n3)ccc2C)n(C)n1 | 22.4 µM (active) | –
14 | CCN1CCN(c2cc3c(cc2F)c(=O)c(C(=O)O)cn3C2CC2)CC1 | – | -13.6% (inactive)
15 | Cc1cc(NS(=O)(=O)c2ccc(N)cc2)nc(C)n1 | – | -5.15% (inactive)
16 | CC(=O)Nc1ccc(C(=O)O)cc1 | – | -9.84% (inactive)
17 | CCN(CC)CCCC(C)Nc1ccnc2cc(Cl)ccc12 (stereo not given) | inactive | –
18 | CO[C@H]1C(=O)[C@]2(C)[C@@H](OC)C[C@H]3OC[C@@]3(OC(C)=O)[C@H]2[C@H](OC(=O)c2ccccc2)[C@]2(O)C[C@H](OC(=O)[C@H](O)[C@@H](NC(=O)OC(C)(C)C)c3ccccc3)C(C)=C1C2(C)C | 0.0079 µM (active) | –
19 | Cc1nc(-c2cccnc2)sc1C(=O)Nc1ccccc1-c1cn2c(CN3CCOCC3)csc2n1 | – | -26.5% (inactive)
20 | C=Cc1c(C)c2cc3[nH]c(cc4nc(cc5nc(cc1[nH]2)C(C)=C5CCC(=O)O)C(CCC(=O)O)=C4C)c(C)c3C=C | – | -20.3% (inactive)

Row | Compound | Potency | activity change, negative = viability loss
21 | O=C(CCCCCCNC(=O)c1cnc(N(c2ccccc2)c2ccccc2Cl)nc1)NO | 11.2 µM (active) | –
22 | Cc1cc(CN2CCN(c3c(Br)cnc4nc(-c5ccc(N6CCN(C)CC6)cc5)[nH]c34)CC2)no1 | 28.2 µM (active) | –
23 | O=C(O)Cc1sc(-c2ccccc2)nc1-c1ccc(Cl)cc1 | – | -1.18% (inactive)
24 | CC[C@H](CO)Nc1nc(NCc2ccccc2)c2ncn(C(C)C)c2n1 | 31.6 µM (active) | –
25 | CC(/C=C/C(=O)NO)=C\[C@@H](C)C(=O)c1ccc(N(C)C)cc1 | 3.98 µM (active) | –
26 | Cc1cccc(OCC(O)CNC(C)(C)C)c1C (stereo not given) | – | 1.01% (inactive)
27 | O=P(O)(O)C(O)(Cc1cccnc1)P(=O)(O)O | inactive | –
28 | CN(c1nccc(=O)[nH]1)C1CCN(c2nc3ccccc3n2Cc2ccc(F)cc2)CC1 | – | 1.54% (inactive)
29 | CC(C)=CCC[C@@](C)(O)[C@H]1CC=C(C)CC1 | – | 5.69% (inactive)
30 | CC(C)(O)CCc1ccc(OCc2cc(-c3cccc(OC(F)F)c3)c3ncccc3c2)cc1 | 25.1 µM (active) | –
31 | COc1cc(Nc2nc3ccccc3nc2NS(=O)(=O)c2ccc(NC(=O)c3ccc(C)c(OC)c3)cc2)cc(OC)c1 | – | 15.5% (inactive)
32 | C=CCSCC1Nc2cc(Cl)c(S(N)(=O)=O)cc2S(=O)(=O)N1 (stereo not given) | – | 0.677% (inactive)
33 | NC(=O)COCCN1CCN(C(c2ccccc2)c2ccc(Cl)cc2)CC1 (stereo not given) | – | -9.66% (inactive)
34 | OCCN1CCN(CCCN2c3ccccc3Sc3ccc(Cl)cc32)CC1 | 2.59 µM (active) | –
35 | Cc1ccc(C(=O)c2cc(O)c(O)c([N+](=O)[O-])c2)cc1 | 23.1 µM (active) and 31.6 µM (active) | –
36 | CCOC(CN1CCN(CC(C)C(=O)c2ccccc2)CC1)c1ccccc1 (stereo not given) | – | -0.104% [at 20 µM] (inactive)
37 | CC(=O)c1cc2c(o1)C(=O)c1ccccc1C2=O | 0.891 µM (active) | –
38 | C/C(=C(\CCO)SS/C(CCO)=C(\C)N(C=O)Cc1cnc(C)nc1N)N(C=O)Cc1cnc(C)nc1N | – | 0.0181% (inactive)
39 | C/C=C1\NC(=O)[C@H]2CSSCC/C=C\[C@H](CC(=O)N[C@H](C(C)C)C(=O)N2)OC(=O)[C@H](C(C)C)NC1=O | 0.0631 µM (active) | –
40 | CON(C)C(=O)N1N=C(c2cc(F)ccc2F)S[C@@]1(CCCN)c1ccccc1 | 0.0562 µM (active) | –
